High-throughput results as filed in PubChem BioAssay.
RXFP1 antagonist: qHTS Assay for Antagonists of the Relaxin Receptor RXFP1. activity change, negative = inhibition, % at 57.5 µM. HEK293-RXFP1, relaxin-stimulated cAMP HTRF, 30 min; hits give low values. AID 1259400, 2018. Relaxin receptor 1 (Homo sapiens), Q9HBX9. 350,000 tested, 0.59% active;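 active = activity change of -60% or lower, but not beyond a set lower limit; inconclusive = change between -60% and -40%, or beyond the set limit; inactive = change above -40%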; note: % is set by controls: 0 for no effect and ±100 for the full control effect
Target sequence (Q9HBX9 whole entry, looked up): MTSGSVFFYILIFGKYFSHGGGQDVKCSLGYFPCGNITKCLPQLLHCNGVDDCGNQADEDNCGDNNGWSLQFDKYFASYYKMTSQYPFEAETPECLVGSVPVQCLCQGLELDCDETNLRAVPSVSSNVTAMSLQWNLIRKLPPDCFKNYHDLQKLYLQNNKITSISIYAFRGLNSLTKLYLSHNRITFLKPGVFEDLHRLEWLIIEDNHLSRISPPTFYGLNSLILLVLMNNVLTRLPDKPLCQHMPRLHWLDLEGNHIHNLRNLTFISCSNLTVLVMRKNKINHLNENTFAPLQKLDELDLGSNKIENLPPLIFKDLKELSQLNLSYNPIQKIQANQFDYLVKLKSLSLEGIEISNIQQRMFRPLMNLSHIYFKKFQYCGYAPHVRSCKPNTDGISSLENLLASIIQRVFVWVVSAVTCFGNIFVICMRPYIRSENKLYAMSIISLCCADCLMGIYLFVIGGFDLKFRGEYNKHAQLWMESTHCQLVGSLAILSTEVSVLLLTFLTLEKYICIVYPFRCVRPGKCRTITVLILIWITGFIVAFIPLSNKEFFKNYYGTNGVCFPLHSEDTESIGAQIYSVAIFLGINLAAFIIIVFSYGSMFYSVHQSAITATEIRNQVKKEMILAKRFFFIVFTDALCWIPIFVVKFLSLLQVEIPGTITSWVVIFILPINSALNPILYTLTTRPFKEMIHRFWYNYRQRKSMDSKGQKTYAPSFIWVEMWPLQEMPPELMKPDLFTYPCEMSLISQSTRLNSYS
pAkt inh: HTS Assay for Inhibitors of Akt Phophorylation: Primary Screen; Neuro2A IGF-stimulated pAkt S473 HTRF, 20 min; hits give low values; 360,000 tested, 0.32% active; AID 651550, 2012; activity change, % for hits at 50 µM; in the data active = activity change below about -80%; inconclusive = mostly about -51% to -80%; note: % is set by controls: 0 for no effect and ±100 for the full control effect
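Neuro2A cells (4,500/well, DMEM with 0.5% FBS) were treated with compound at a single 50 µM final concentration, stimulated with 6 nM IGF for 20 min at 37 °C, and lysed. Phospho-Akt Ser473 was read by HTRF as 665/615 ratio ×10^4.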
gsp ag: qHTS for Agonist of gsp, the Etiologic Mutation Responsible for Fibrous Dysplasia/McCune-Albright Syndrome: qHTS; gsp mutant cells, cAMP HTRF, 30 min; Potency, µM (highest dose often 76.9 µM), for inactives: top-dose activation (cAMP increase), hits mostly activators; 340,000 tested, 0.13% active; active = well fitted activation curve with a large enough effect; inconclusive = small, poorly fitted or top-dose-only effect, or another doubt; inactive = no such curve, though single readings can be large or run the other way; cell line not stated here;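 note: phosphodiesterase inhibitor Ro 20-1724 added with compounds to block cAMP breakdown; potency is the fitted concentration of half-maximal effect; nearly all actives have a fitted effect of over 60% in size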
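Cells stably selected in G418 were plated at 2000/well, grown 16-24 hr, then given compounds in DMSO with the PDE inhibitor […] (300 uM solution added) for 30 min at 37C; cAMP was read by HTRF.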
RXFP1 agonist: qHTS Assay for Agonists of the Relaxin Receptor RXFP1 | HEK293T-RXFP1 cAMP TR-FRET, 30 min; response scale: percent of porcine relaxin response, buffer zero | Relaxin receptor 1 (Homo sapiens), Q9HBX9 | Potency, µM (titrated, usually from 57.5 µM), inactives show at the highest dose activation, most hits filed as activators | 370,000 tested, 0.3% active | AID 2676, 2010; active = well fitted activation curve with a large enough effect; inconclusive = small, poorly fitted or top-dose-only effect; note: potency is the fitted concentration of half-maximal effect; % is set by controls: 0 for no effect and ±100 for the full control effect; nearly all actives have a fitted effect of over 60% in size
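HEK293 cells stably expressing RXFP1, treated 30 min at 37C with compounds plus PDE4 inhibitor Ro 20174; cAMP measured by HTRF TR-FRET. Normalized to buffer and 29 nM porcine relaxin; EC50 by Hill fit.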
gsp antag: qHTS for Antagonists of gsp, the Etiologic Mutation Responsible for Fibrous Dysplasia/McCune-Albright Syndrome: qHTS | gsp-mutant cells, cAMP HTRF, 30 min | Potency, µM (doses to about 76.9 µM), inactives show at the highest dose activity change, negative = inhibition, actives largely listed as inhibitors | 340,000 tested, 0.4% active; calls by dose curve; cell line not stated here;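 note: intracellular cAMP measured with PDE inhibitor Ro 20-1724 present during compound exposure; potency is the fitted concentration of half-maximal effect; % is set by controls: 0 for no effect and ±100 for the full control effect; nearly all actives have a fitted effect of over 65% in size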
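Measurement of cellular cAMP by homogeneous time-resolved fluorescence following a 30 min compound exposure at 37C. The PDE inhibitor […] was present throughout; the assay buffer was DPBS with 0.05% BSA and 0.005% Tween 20.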
* marks the source's active call; other numbers are inactive results; i = inactive; ? = inconclusive; . = no result shown; [ ] = dose if it differs, or a comment. In the library only some 1.2% were active in any assay of this set; here they are far more common.

SMILES | RXFP1 antagonist | pAkt inh | gsp ag | RXFP1 agonist | gsp antag
CCCOC(C(=O)OC1CCN(C)CC1)(c1ccccc1)c1ccccc1 | -15 | . | . | . | .
Nc1ncnc2c1ncn2C1O[C@H](CO)[C@@H](O)[C@@H]1O (stereo partly specified) | . | i | . | 0% | 10%
Cc1ccc(OC(F)F)c(NC(=O)Nc2cccc(C(F)(F)F)c2)c1 | -30 | i | -1% | 0% | 35µM*
S=C(NCc1ccc(Cl)cc1)NCc1ccccn1 | -2 | i | 14% | 1% | 12%
Cc1ccc(C)c(N2CCN(C(=O)C3CCN(c4nc5ccc(C)cc5[nH]4)CC3)CC2)c1 | -69* | . | . | 4% | .
O=C(c1ccc(N2CCN(C(=O)c3ccc(F)cc3F)CC2)cc1)c1cccc(F)c1 | -3 | i | -1% | -1% | 35µM*
C/C(=N\NC(=O)c1c(C)nc2ccccn12)c1ccc(C(C)(C)C)cc1 | -14 | i | ? | 16% | -9%
Cc1cccc(-n2c(-c3ccco3)n[nH]c2=S)c1 | 9 | i | 6.3µM* | 30% | 15%
Cc1cccc(CNc2ncnc3ccc(-c4ccc5c(ccn5C)c4)cc23)c1 | . | . | . | 4% | .
COc1cccc2sc(N(CCCN(C)C)C(=O)c3ccc(S(=O)(=O)N4CCCc5ccccc54)cc3)nc12 | -88* | i | ? | -3% | 16%
COc1ccc(OCCC(=O)OCC(=O)NCc2ccco2)cc1 | -3 | i | 25% | 1% | -24%
Cn1nc(C(=O)NCc2cccc(Cl)c2)c2c1-c1ccccc1SC2 | 17 | . | . | -3% | .
O=C(Nc1ccc2c(c1)oc1ccccc12)c1ccc2c(c1)OCO2 | -12 | i | ? | 1% | 5%
CCn1c(=O)cc(SCC(=O)NCCCN2CCN(c3ccc(F)cc3)CC2)c2ccccc21 | 38 | i | 22µM* | 11% | -6%
O=S(=O)(NCCC1=CCCCC1)c1ccc(Br)cc1 | -70* | i | -21% | -1% | -3%
CCN(CC)c1ccc(N=Cc2ccccc2[N+](=O)[O-])cc1 | -68* | i | -23%[15.4 µM] | -4% | ?
COc1cccc2c3c(c(=O)[nH]c12)CCC(C)(C)O3 | -2 | i | -21% | 1% | 6%
OC1(c2cccc(C(F)(F)F)c2)CCN(c2ncnc3c2[nH]c2ccc(F)cc23)CC1 | -89* | i | -27% | 4% | 25µM*
COc1cc2cc(CN(CCCN3CCOCC3)Cc3nnnn3Cc3ccccc3)c(=O)[nH]c2cc1OC | -5 | i | 4%[15.4 µM] | 2% | 8.9µM*
COc1ccccc1-c1noc(CCC(=O)Nc2cccc(C(F)(F)F)c2)n1 | 10 | -105%* | -17% | 4% | ?
COc1cccc(CNC(=O)CSc2ccc(-c3sc(-c4ccccc4)nc3C)nn2)c1 | -33 | . | . | 8% | .
O=C(Nc1ccc(F)cc1F)c1cc2ccc3cccnc3c2[nH]1 | 12 | . | . | ? | .
CC(CN1CCOCC1)C(Cc1ccccc1)(Cc1ccccc1)C(=O)N1CCCC1 (stereo unspecified) | 8 | . | . | . | .
CCCCOC(=O)CSC1=C(C#N)C(c2ccccc2OCC)C(C#N)C(=O)N1 (stereo unspecified) | 41 | . | 29% | 2% | 32µM*
COc1ccc(OC)c(NC(=O)CCc2c(C)nn(-c3ccc(N4CCCC4)nn3)c2C)c1 | 2 | . | . | 3% | .
SMILES | RXFP1 antagonist | pAkt inh | gsp ag | RXFP1 agonist | gsp antag
COCc1ccc(C(=O)Nc2cccc(S(=O)(=O)N(C)c3ccccc3)c2)cc1 | 3 | i | 23% | . | -22%
COc1cc(NS(=O)(=O)c2ccc3c(c2)CC(C)N3C(=O)C2CCC2)cc(OC)c1OC (stereo unspecified) | . | . | . | -2% | .
O=C(Nc1ccccc1F)c1ccc2nc(N3C(=O)CCC3=O)sc2c1 | -18 | -120%* | 0% | -2% | -16%
Cc1ccc(NC(=O)Cn2c(=O)nc(-c3ccccc3F)c3cc(Cl)ccc32)c(Br)c1 | . | . | . | 4% | .
Nc1nc(=O)n([C@@H]2O[C@H](CO)[C@@H](O)[C@@H]2F)cc1I | 3 | . | . | . | .
CCOC(=O)C1CCN(S(=O)(=O)c2cc(Cl)c(C)cc2OC)CC1 | 0 | -105%* | 4% | 0% | 2%
Cc1cc(C)n(-c2ccc(OCC(=O)O)nn2)n1 | 3 | i | ? | 1% | 5%
CCN(CC)CCCNC(=S)N1CCN(c2nc(-c3ccc(F)cc3)cs2)CC1 | -74* | i | 2%[15.4 µM] | 1% | 11%
Cn1cc(C(=O)c2ccc(Cl)cc2Cl)cc1C(=O)N/N=C(\N)COc1ccccc1 | -10 | -109%* | -7% | 0% | -22%
CC(=O)OCC(=O)[C@@]12N=C(C)O[C@@H]1C[C@H]1[C@@H]3CCC4=CC(=O)C=C[C@]4(C)[C@H]3[C@@H](O)C[C@@]12C | 1 | . | . | . | .
CC1(C)Cc2c(C#N)c(NCc3ccco3)nc(-c3ccco3)c2CO1 | -5 | -89%* | 9% | 2% | 17%
Cc1cc(NC(=O)COC(=O)CCNS(=O)(=O)c2cccc(C(F)(F)F)c2)no1 | -11 | i | 14%[15.4 µM] | 3% | 3%
O=C(NCc1ccccc1)c1cc(S(=O)(=O)N2CCOCC2)ccc1F | 12 | -114%* | -18% | 3% | 8%
CCc1c(C(=O)Nc2ccccc2)c(C)[nH]c(=S)c1C#N | -1 | i | 13µM* | 9% | 5%
Oc1cccc(C2c3[nH]c4ccccc4c3CCN2Cc2ccc3c(c2)CCO3)c1 (stereo unspecified) | -61* | i | 10%[15.4 µM] | 0% | -5%
COc1ccccc1CNC(=O)CCCn1c(=O)c2ccccc2n(Cc2ccccc2C#N)c1=O | . | . | . | 0% | .
Cn1cnc(S(=O)(=O)N2CCC(C(=O)Nc3ccc(Cl)c(C(F)(F)F)c3)CC2)c1 | -5 | . | . | 0% | .
Cc1ccc(CNC(=O)COC(=O)C2CCN(S(=O)(=O)c3cccs3)CC2)cc1 | 17 | i | ? | 2% | 35µM*
CCCc1nn2c(=O)cc(COC(=O)c3ccccc3NC(=O)C3CCCCC3)nc2s1 | 1 | . | . | 0% | .
Cc1oc(-c2ccc(Cl)cc2)cc1-c1nn2c(-c3ccco3)nnc2s1 | . | . | . | -2% | .
Cc1ccccc1OCC(O)CNC1CCC(NCC(O)COc2ccccc2C)CC1 (stereo unspecified) | -101* | i | 0% | 0% | -7%
CCOC(=O)C1CCCN(c2c(C(=O)c3ccccc3)cnc3ccc(F)cc23)C1 (stereo unspecified) | . | . | . | 0% | .
